The list is not random: actives were taken first. Their share in the collection is about 0.77%.
Vif-A3F inh – Vif-A3F binding inhibition. 390,000 tested, 0.2% active. Potency, µM (titrated, usually from 46.1 µM), inactives show top-dose activity, negative = active. HeLa A3F-eYFP + Vif (tagged APOBEC3F with the HIV-1 protein that degrades it), YFP fluorescence increase; also: potency is read from the fitted curve at half-maximal effect; % of control where 0% means no effect; nearly all actives have a fitted effect of over 65% in size
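HeLa cells stably expressing Vif plus C-terminally eYFP-tagged A3F were seeded, incubated overnight at 37 deg C, dosed with compound, incubated overnight again at 37 deg C. Yellow fluorescence (Ex 488/Em 500-530) reported blocked Vif-mediated A3F-eYFP degradation.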
PKM2 activator – PKM2 (human) enzyme activation | Potency, µM (doses to about 57.5 µM), without a hit: at the top dose activation, most hits filed as activators | 260,000 tested, 0.34% active | purified PKM2, Kinase-Glo ATP luminescence, activation; response scale: 0% is enzyme alone, no compound | P14618; also: potency is read from the fitted curve at half-maximal effect; % is scaled to controls: 0 for no effect and ±100 for the full control effect; nearly all actives have a fitted effect of over 55% in size
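Kinase-Glo luminescence reports ATP generated from ADP (0.1 mM) and PEP (0.5 mM) by purified hPK-M2 after 1 h at room temperature, pH 7.2 imidazole buffer; intermediate enzyme activity allows detecting inhibitors and activators.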
RGS12 GoLoco inh – RGS12 GoLoco-Gai1 interaction inhibition; Gai1:RGS12 GoLoco peptide FP, rhodamine, 10 min; Potency, µM (highest dose often 61.6 µM), for inactives: top-dose activity, negative = inhibition, actives largely listed as inhibitors; 230,000 tested, 0.44% active; active = well fitted inhibition curve with a large enough effect, not every such curve was filed as active; inactive = no such curve, though single readings can be large or run the other way; also: potency is read from the fitted curve at half-maximal effect; % is scaled to controls: 0 for no effect and ±100 for the full control effect; nearly all actives have a fitted effect of over 30% in size
Vif-A3G inh – blocks the Vif interaction with human APOBEC3G; Q9HC16; HeLa A3G-eYFP + Vif (tagged APOBEC3G with the HIV-1 protein that degrades it), YFP fluorescence, overnight; Potency, µM (highest dose often 46.1 µM), inactives show at the highest dose activity, negative = active, hits mostly inhibitors; 410,000 tested, 0.076% active; AID 602310; also: potency is read from the fitted curve at half-maximal effect; % is scaled to controls: 0 for no effect and ±100 for the full control effect; nearly all actives have a fitted effect of over 60% in size
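HeLa cells stably expressing Vif and C-terminally eYFP-tagged A3G, seeded overnight at 37 deg C, then exposed to compound by pintool overnight at 37 deg C. Rise in yellow fluorescence (Ex 488/Em 500-530, Acumen) marks blocked Vif-driven A3G degradation.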
IL2 activator – activators of IL-2. IL-2 activation reporter assay, cell-based qHTS; stimulated with anti-CD3/CD4/CD28 beads; in transgenic mouse T cells. activation, % (series mostly up to about 46 µM). 360,000 tested, 0.065% active; in the data active = activation above about 50%; inconclusive = mostly about 30% to 49%; also: 0% is about no effect
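Quantitative HTS in unstimulated transgenic mouse T cells, with memory T cells as non-tolerant control and PMA/ionomycin as tolerance-bypass control. Compound pretreatment lasted 60 minutes before 18 h bead stimulation; EGFP/DsRed fluorescence read.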
GCN5L2 inh – GCN5L2 (KAT2A) acetyltransferase inhibition; AID 504327; 390,000 tested, 0.21% active; Potency, µM (top dose mostly 58.9 µM), without a hit: at the highest dose activity change, negative = inhibition, usual class: inhibitors; GCN5L2 HAT assay, ThioGlo1 CoA-SH fluorescence; also: potency is read from the fitted curve at half-maximal effect; % is scaled to controls: 0 for no effect and ±100 for the full control effect
Target sequence (Q92830 whole entry, looked up): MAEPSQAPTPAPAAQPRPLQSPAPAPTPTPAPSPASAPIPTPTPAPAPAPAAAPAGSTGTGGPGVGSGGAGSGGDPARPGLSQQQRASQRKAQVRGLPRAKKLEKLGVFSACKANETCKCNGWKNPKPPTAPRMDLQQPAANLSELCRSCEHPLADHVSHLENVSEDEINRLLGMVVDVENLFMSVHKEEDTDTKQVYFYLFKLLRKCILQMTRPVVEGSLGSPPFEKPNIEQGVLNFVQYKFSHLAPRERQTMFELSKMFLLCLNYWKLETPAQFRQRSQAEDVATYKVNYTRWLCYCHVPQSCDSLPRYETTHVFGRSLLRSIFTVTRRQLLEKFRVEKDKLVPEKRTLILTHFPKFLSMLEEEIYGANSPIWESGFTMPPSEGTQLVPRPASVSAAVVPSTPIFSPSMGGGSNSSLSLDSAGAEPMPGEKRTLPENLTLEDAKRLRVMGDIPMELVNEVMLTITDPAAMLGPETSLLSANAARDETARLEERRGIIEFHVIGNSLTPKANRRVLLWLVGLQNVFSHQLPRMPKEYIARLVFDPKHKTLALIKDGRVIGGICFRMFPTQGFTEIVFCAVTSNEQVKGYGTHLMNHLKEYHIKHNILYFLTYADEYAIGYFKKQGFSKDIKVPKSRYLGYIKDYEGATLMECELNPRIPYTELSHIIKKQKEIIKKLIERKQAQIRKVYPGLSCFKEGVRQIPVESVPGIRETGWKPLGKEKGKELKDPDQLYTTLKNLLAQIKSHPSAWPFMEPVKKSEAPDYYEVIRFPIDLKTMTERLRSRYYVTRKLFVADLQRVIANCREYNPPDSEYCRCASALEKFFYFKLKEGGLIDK
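Free CoA generated was detected with ThioGlo1 (50uM) fluorescence at Ex340nm/Em540nm, read immediately and after 20 min at room temperature. Enzyme, 20 nM in HEPES pH 7.5 buffer, saw compounds 15 min before adding 75uM H3(1-25) peptide and 70uM acetyl-CoA.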
The depositor's hits bear a star; [ ] = another dose, or the depositor's remark. Unless noted, calls follow the shape of the dose curve; as a rule, active = well fitted curve in the direction sought with a large enough effect; inconclusive = small, poorly fitted or top-dose-only effect, or another doubt; inactive = no such curve, though single readings can be large; an effect the other way counts as inactive or inconclusive.

Results for N#CC(C#N)=C1C=C2C=C(N3CCOCC3)CCC2CC1 (centres undefined) ?
Vif-A3F inh: 11.2µM*; PKM2 activator: 1.8%; RGS12 GoLoco inh: 71.6%; Vif-A3G inh: 9.8%; IL2 activator: 18.5; GCN5L2 inh: 2.4%

How did Cc1cc2nc3c(=O)[nH]c(=O)nc-3n(C)c2cc1C=O do in these assays?
RGS12 GoLoco inh: 10µM*; GCN5L2 inh: 28.2µM*

What do the screens show for `CCCCCCCC/C=C\CCCCCCCCCCCC(=O)O`?
GCN5L2 inh: 8.91µM*

Results for COc1cccc(NC(=O)CSc2nnc(-c3cccc(OC)c3)o2)c1 ?
GCN5L2 inh: -16.9%

Results for Cc1ccc(N2C(=O)c3cccc4c(C(=O)O)ccc(c34)C2=O)cc1 ?
PKM2 activator: 5.8%; RGS12 GoLoco inh: 16.2%; GCN5L2 inh: -15.6%

How did CCOc1ccc(NC(=O)Cn2c(=O)n(Cc3ccccc3)c(=O)c3sc4ccccc4c32)cc1 do in these assays?
Vif-A3F inh: -0.6%; Vif-A3G inh: 0.8%; GCN5L2 inh: 0.6%

What do the screens show for `CCCC(C)NC(=O)C1CC(=O)N(CCc2ccc(F)cc2)C1` (centres undefined)?
Vif-A3F inh: 2.8%; PKM2 activator: -0.4%; Vif-A3G inh: -4.2%; IL2 activator: 0.1; GCN5L2 inh: -0.4%

How did NC(=O)C1(N2CCCCC2)CCN(S(=O)(=O)c2ccccc2)CC1 do in these assays?
Vif-A3F inh: 5.5%; Vif-A3G inh: -3.2%; IL2 activator: 0.9

Results for Cn1c(=O)c2[nH]c(-c3ccccc3)c(O)c2n(C)c1=O ?
Vif-A3F inh: inconclusive; PKM2 activator: 1.41µM*; RGS12 GoLoco inh: -18.5%; Vif-A3G inh: 3.0%; IL2 activator: 4.3; GCN5L2 inh: -4.5%

What do the screens show for `O=C(Cc1ccccc1)Nc1ccc(C(=O)NCc2ccccc2)cc1`?
Vif-A3F inh: -6.7%; PKM2 activator: -0.9%; Vif-A3G inh: 1.4%; IL2 activator: 0.1; GCN5L2 inh: -0.1%

What do the screens show for `COc1cc(/C=C2\SC(=S)N(CCC(=O)Nc3ccccc3)C2=O)cc(OC)c1OC`?
Vif-A3F inh: inconclusive; PKM2 activator: -13.3%; RGS12 GoLoco inh: 91.0%; Vif-A3G inh: inconclusive; IL2 activator: 0.5; GCN5L2 inh: -0.5%

How did CNC(=O)/C(C#N)=C1\SC(Cc2ccc(F)cc2)C(=O)N1c1ccccc1C (centres undefined) do in these assays?
Vif-A3F inh: 7.4%; PKM2 activator: -0.9%; RGS12 GoLoco inh: 1.1%; Vif-A3G inh: -3.6%; IL2 activator: 0.0; GCN5L2 inh: 0.3%

What do the screens show for `Cn1c2ccccc2c2nnc(SCC(=O)NC3CCCC3)nc21`?
Vif-A3F inh: 4.6%; Vif-A3G inh: -3.6%; IL2 activator: -3.8; GCN5L2 inh: -8.1%

What do the screens show for `O=C(NCc1ccncc1)C1CCCN(S(=O)(=O)Cc2ccccc2)C1` (centres undefined)?
Vif-A3F inh: -15.5%; PKM2 activator: -1.8%; RGS12 GoLoco inh: 1.4%; Vif-A3G inh: 3.2%; IL2 activator: -1.6; GCN5L2 inh: -5.3%

How did O=C(O)c1cccc(NC2=C(Cl)C(=O)c3ccccc3C2=O)c1 do in these assays?
Vif-A3F inh: 1.0%; PKM2 activator: -15.4%; RGS12 GoLoco inh: 14.1µM*; Vif-A3G inh: 5.0%; IL2 activator: -1.0; GCN5L2 inh: -5.8%

Results for O=S(=O)(O)c1cc(I)c(O)c2ncccc12 ?
GCN5L2 inh: 5.62µM*

What do the screens show for `Cn1c2c(c(=O)n(C)c1=O)C(C(F)(F)F)(C(F)(F)F)N=C(c1ccccc1Cl)N2`?
Vif-A3F inh: -2.2%; PKM2 activator: -2.2%; RGS12 GoLoco inh: -2.2%; Vif-A3G inh: 0.5%; IL2 activator: -2.6; GCN5L2 inh: -9.1%

Results for Cc1cc(C(=O)N/N=C/c2ccc(O)c(O)c2O)c(C)n1-c1ccccc1 ?
Vif-A3F inh: -23.6%; PKM2 activator: 28.2µM*; RGS12 GoLoco inh: 35.1%; Vif-A3G inh: -0.6%; IL2 activator: 4.8; GCN5L2 inh: inconclusive

Results for O=C(CSc1nc2ccccc2s1)c1cc2ccccc2o1 ?
Vif-A3F inh: 25.1µM*; PKM2 activator: -2.4%; RGS12 GoLoco inh: 231.9%; Vif-A3G inh: inconclusive; IL2 activator: 1.9

How did Cc1ccc(NC(=O)c2c(C)nc3sc(C(=O)NC4CCCC4)c(N)c3c2-c2ccco2)c(C)c1 do in these assays?
Vif-A3F inh: 2.82µM*; PKM2 activator: -3.5%; RGS12 GoLoco inh: 15.1%; Vif-A3G inh: -1.7%; IL2 activator: 6.9; GCN5L2 inh: 9.4%

What do the screens show for `CCN1/C(=C/c2sc(-c3ccccc3C)c[n+]2C)Sc2ccccc21`?
Vif-A3F inh: -4.2%; PKM2 activator: -6.1%; RGS12 GoLoco inh: 10µM*; Vif-A3G inh: -0.5%; IL2 activator: -6.0; GCN5L2 inh: -19.2%

How did Fc1ccccc1Nc1n[nH]c(=S)s1 do in these assays?
Vif-A3F inh: 13.0%; PKM2 activator: -4.0%; RGS12 GoLoco inh: -2.8%; Vif-A3G inh: -0.5%; IL2 activator: 1.0; GCN5L2 inh: 17.8µM*

How did Cn1c2ccccc2c2ncn(Cc3ccc(F)cc3)c(=O)c21 do in these assays?
Vif-A3F inh: -0.7%; PKM2 activator: 1.1%; RGS12 GoLoco inh: 11.4%; Vif-A3G inh: -6.1%; IL2 activator: 0.0; GCN5L2 inh: -3.6%

How did Cc1nonc1NC(=O)CSc1nc2c(C)cccc2cc1C#N do in these assays?
Vif-A3F inh: 7.94µM*; PKM2 activator: -7.5%; RGS12 GoLoco inh: 21.0%; Vif-A3G inh: inconclusive; IL2 activator: 4.6; GCN5L2 inh: -7.8%

What do the screens show for `N#Cc1ccc(N=c2ssnc2Cl)cc1`?
Vif-A3F inh: -19.5%; PKM2 activator: -24.4%; RGS12 GoLoco inh: -42.6%; Vif-A3G inh: 3.2%; IL2 activator: -3.0; GCN5L2 inh: 10µM*

What do the screens show for `Cc1cccc(NC(=O)c2c(NC(=O)c3ccccc3)sc3c2CCC3)c1`?
GCN5L2 inh: -12.4%

What do the screens show for `Cc1cc(C)c2c(N)c(C(=O)Nc3ccccc3C(F)(F)F)sc2n1`?
Vif-A3F inh: -4.7%; Vif-A3G inh: 0.2%; GCN5L2 inh: -8.2%

How did COc1ccc(OCC(=O)N2CCN(S(=O)(=O)c3ccccc3[N+](=O)[O-])CC2)cc1 do in these assays?
Vif-A3F inh: -8.4%; PKM2 activator: 7.94µM*; RGS12 GoLoco inh: 8.1%; Vif-A3G inh: 1.7%; IL2 activator: -0.4; GCN5L2 inh: -12.9%

Screening results: PubChem BioAssay, National Center for Advancing Translational Sciences (NCATS)
